The results in this text go back to PubChem BioAssay AID743144 (Broad Institute, 2013).

Structures are written as SMILES. Results with a measured potency or affinity are listed apart. Inconclusive results are not listed. Activity calls are given as the source filed them. How the calls were made is not given here.

The nature of the test: COV362 cell viability loss – plate reader, dry powder, SA12, cytotoxicity control for PAX8 inhibitor project, dose response (AID 743144). To be noted: COV362 ovarian cancer cells; series mostly up to 35 µM.
As for `N#C[C@@H]1[C@@H](c2ccc(-c3cccc(F)c3)cc2)[C@H](CO)N1C(=O)NC1CCCC1`, the compound was classed as inactive.

On to `COc1cccc(C#Cc2ccc([C@@H]3[C@H](C#N)N(C(=O)c4ccccn4)[C@H]3CO)cc2)c1`, for which the compound was called inactive.

Take `CC(=O)N1CCOc2ccc(S(=O)(=O)N3CCN(c4cccc(C(F)(F)F)c4)CC3)cc21`: the result was inactive.

As for `O=C(Nc1ccc(OCC(F)(F)C(F)F)c(C(F)(F)F)c1)c1ccccc1O`, the compound was classed as inactive.

With `COc1ccc(S(=O)(=O)Nc2ccc3c(c2)CC(=O)N([C@@H](C)CO)C[C@H](C)[C@@H](CN(C)Cc2ccc(C(F)(F)F)cc2)O3)cc1`, the outcome was inactive.

Turning to `N#C[C@H]1[C@@H](c2ccc(C3=CCCC3)cc2)[C@@H](CO)N1C(=O)NC1CCCCC1`, the compound was classed as inactive.

Turning to `N#C[C@H]1N[C@H](CO)[C@@H]1c1ccc(C#Cc2ccccc2F)cc1`, the result was inactive.

`C[C@H](CO)N1C[C@H](C)[C@@H](CN(C)Cc2ccc(-c3ccccc3)cc2)Oc2ccc(NC(=O)C3CC3)cc2CC1=O`: the compound was classed as inactive.

Turning to `O=C(CCS(=O)(=O)c1ccccc1)Nc1nc2ccc(F)cc2s1`, the outcome was inactive.

Take `C[C@@H]1CN([C@@H](C)CO)S(=O)(=O)c2ccc(C#C[C@@H](C)O)cc2O[C@H]1CN(C)Cc1ccc(-c2ccccc2)cc1`: the result was inactive.

On to `C[C@H](CO)N1C[C@H](C)[C@H](CN(C)C(=O)Nc2ccc(-c3cccs3)cc2)OCc2cnnn2CCCC1=O`, for which the call was inactive.

`Cc1ccc(S(=O)(=O)Nc2ccc3c(c2)C(=O)N([C@H](C)CO)C[C@@H](C)[C@H](CN(C)Cc2ccc(C(F)(F)F)cc2)OCCCC[C@H](C)O3)cc1`: the result was inactive.

For the compound `C[C@@H]1CN([C@H](C)CO)C(=O)CCCn2nncc2CO[C@H]1CN(C)Cc1ccc(Oc2ccccc2)cc1`, the result was inactive.

For `O=C(C[C@H]1CC[C@H]2[C@@H](COC[C@@H](O)CN2S(=O)(=O)c2cccc(Cl)c2)O1)Nc1ccc(-c2ccccc2)cc1`, the compound was classed as inactive.

Turning to `COc1cccc(-c2ccc([C@H]3[C@@H](CO)N(C(=O)Cc4ccccc4)[C@H]3C#N)cc2)c1`, the call was inactive.

For the compound `CC(C)(C)c1nnc(NC(=O)CCS(=O)(=O)c2ccccc2)s1`, the outcome was inactive.

Turning to `O=C(CN1C(=O)c2ccccc2S1(=O)=O)c1ccccc1Cl`, the result was inactive.

For the compound `C[C@@H]1CN([C@H](C)CO)C(=O)CCCn2cc(nn2)CO[C@H]1CN(C)C(=O)Nc1ccc(-c2cccs2)cc1`, the compound was called inactive.

Regarding `COc1ccccc1C#Cc1ccc([C@@H]2[C@@H](C#N)N(C(=O)C3CCCCC3)[C@H]2CO)cc1`, the outcome was inactive.

Take `COc1cccc(C#Cc2ccc([C@H]3[C@@H](CO)N(C(=O)c4ccccn4)[C@H]3C#N)cc2)c1`: the result was inactive.

As for `C[C@H](CO)N1C[C@H](C)[C@@H](CN(C)Cc2ccc(C(F)(F)F)cc2)OCCCC[C@H](C)Oc2ccc(NS(=O)(=O)c3ccc(F)cc3)cc2C1=O`, the result was inactive.
